Source: PubChem BioAssay (Tox21)
Several values for one entry are separate records, joined by “and”; a condition that tells them apart may be missing. Identical values can stand only once. Some compounds were tested as several samples or in several runs, with calls that do not always agree. Activity calls are given as the source filed them. Where a call stands in place of a potency, no number is given. Unless noted, the call rests on the fitted dose curve; in most records, active means well fitted curve in the direction sought with a large enough effect in the repeat runs; inconclusive means weak or mixed curves; inactive means no such curve, though single readings can be large; an effect the other way counts as inactive or inconclusive.

Experiments:
[1] = qHTS assay to identify small molecule antagonists of the glucocorticoid receptor (GR) signaling pathway - cell viability counter screen (AID 720693); further: nearly all actives have a fitted effect of over 55% in size; further: potency means the concentration at half of the fitted maximal effect
[2] = qHTS assay for identifying genotoxic compounds that show differential cytotoxicity against isogenic chicken DT40 cell lines with known DNA damage response pathways - Rev3 mutant cell line (AID 743014); further: nearly all actives have a fitted effect of over 55% in size; further: potency means the concentration at half of the fitted maximal effect
[3] = qHTS assay for identifying genotoxic compounds that show differential cytotoxicity against isogenic chicken DT40 cell lines with known DNA damage response pathways - Rad54/Ku70 mutant cell line (AID 743015); further: nearly all actives have a fitted effect of over 60% in size; further: potency means the concentration at half of the fitted maximal effect
[4] = qHTS assay to identify small molecule antagonists of the androgen receptor (AR) signaling pathway using the MDA cell line - cell viability counter screen (AID 743041; further: nearly all actives have a fitted effect of over 45% in size; further: potency means the concentration at half of the fitted maximal effect)
How it was run: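 Cells were plated at 3,000 per well and left 5 h. Compounds in DMSO were then pinned in, followed by R1881. After 16 h at 37C, CellTiter-Fluor fluorescence gave viability.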

[5] = qHTS assay to identify small molecule antagonists of the thyroid receptor (TR) signaling pathway (AID 743065); further: nearly all actives have a fitted effect of over 55% in size; further: potency means the concentration at half of the fitted maximal effect
How it was run: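 Antagonism measured as loss of luciferase signal in GH3 cells stably carrying a TRE-luciferase reporter, co-treated with compound and T3 (1 nM final) for 23.5 h at 37 C. Viability was read in the same well by CellTiter-Fluor.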

[6] = test system: thyroid hormone receptor (rat, GH3 cells); assay: qHTS assay to identify small molecule agonists of the thyroid receptor (TR) signaling pathway (AID 743066; calls by dose curve)
[7] = molecular target: Estrogen receptor (Homo sapiens) (UniProt P03372); assay: qHTS assay to identify small molecule antagonists of the estrogen receptor alpha (ER-alpha) signaling pathway (AID 743069; active means well fitted curve in the direction sought with a large enough effect in the signal ratio in the repeat runs, not every such curve was filed as active; inconclusive means weak or mixed curves, or effect the other way; inactive means no such curve, though single readings can be large or run the other way; the % refers to the signal ratio)
Chain of Estrogen receptor (Homo sapiens) (P03372 whole entry, looked up): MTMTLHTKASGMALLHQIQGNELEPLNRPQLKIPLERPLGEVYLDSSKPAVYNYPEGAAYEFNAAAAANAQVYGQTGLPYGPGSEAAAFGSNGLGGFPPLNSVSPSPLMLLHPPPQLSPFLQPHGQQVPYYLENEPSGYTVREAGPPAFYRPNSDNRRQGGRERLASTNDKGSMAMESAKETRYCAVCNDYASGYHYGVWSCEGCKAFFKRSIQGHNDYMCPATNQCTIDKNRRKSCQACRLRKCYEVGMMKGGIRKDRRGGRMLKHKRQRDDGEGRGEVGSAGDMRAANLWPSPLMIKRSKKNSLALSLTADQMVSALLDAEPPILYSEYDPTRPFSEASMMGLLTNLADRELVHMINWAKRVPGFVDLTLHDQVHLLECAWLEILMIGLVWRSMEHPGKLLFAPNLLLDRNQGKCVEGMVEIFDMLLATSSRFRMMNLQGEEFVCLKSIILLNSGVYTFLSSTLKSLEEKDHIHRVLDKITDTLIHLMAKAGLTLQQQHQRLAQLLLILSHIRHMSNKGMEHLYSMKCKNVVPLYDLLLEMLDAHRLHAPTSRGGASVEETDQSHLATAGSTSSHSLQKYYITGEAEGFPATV
How it was run: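 ER-alpha-UAS-bla GripTite HEK293 line; 2% charcoal-stripped FBS overnight; plated, 4 hr 37C/5% CO2; cpd in DMSO + 17beta-estradiol, 18 hr 37C; LiveBLAzer B/G FRET substrate 2 hr RT; fluorescence intensity.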

[8] = qHTS assay to identify small molecule antagonists of the estrogen receptor alpha (ER-alpha) signaling pathway - cell viability counter screen (AID 743074; calls by dose curve;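 further: HEK293 cells carrying ER-alpha-UAS-bla reporter stimulated with 17beta-estradiol; nearly all actives have a fitted effect of over 45% in size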)
[9] = molecular target: Estrogen receptor (Homo sapiens) (UniProt P03372); assay: qHTS assay to identify small molecule agonists of the estrogen receptor alpha (ER-alpha) signaling pathway (AID 743075; calls by dose curve;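 further: HEK293 GripTite cells with ER-alpha and UAS-driven beta-lactamase reporter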; further: potency means the concentration at half of the fitted maximal effect)
[10] = molecular target: Estrogen receptor (Homo sapiens) (UniProt P03372); assay: qHTS assay to identify small molecule agonists of the estrogen receptor alpha (ER-alpha) signaling pathway using the BG1 cell line (AID 743079); further: nearly all actives have a fitted effect of over 20% in size; further: potency means the concentration at half of the fitted maximal effect
[11] = qHTS assay to identify small molecule antagonists of the estrogen receptor alpha (ER-alpha) signaling pathway using the BG1 cell line (AID 743080; calls by dose curve;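 further: BG1 cells stimulated with 17beta-estradiol alongside compound; nearly all actives have a fitted effect of over 25% in size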; further: potency means the concentration at half of the fitted maximal effect)
How it was run: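 After 5 days in phenol-red-free 10% charcoal-stripped FBS medium, BG1-Luc-4E2 cells were seeded, left 24 h at 37 C, co-treated with compounds and 17beta-estradiol for 21.5 h, then assayed for viability and luciferase.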

[12] = qHTS assay to identify small molecule antagonists of the estrogen receptor alpha (ER-alpha) signaling pathway using the BG1 cell line - cell viability counter screen (AID 743081);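 further: compound given together with 17beta-estradiol as the ER stimulus; nearly all actives have a fitted effect of over 45% in size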; further: potency means the concentration at half of the fitted maximal effect
[13] = qHTS assay to identify small molecule antagonists of the androgen receptor (AR) signaling pathway - cell viability counter screen (AID 743033; further: nearly all actives have a fitted effect of over 45% in size; further: potency means the concentration at half of the fitted maximal effect)
[14] = qHTS assay to identify small molecule antagonists of the thyroid receptor (TR) signaling pathway - cell viability counter screen (AID 743064); further: nearly all actives have a fitted effect of over 50% in size; further: potency means the concentration at half of the fitted maximal effect
How it was run: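 Fluorescence from CellTiter-Fluor, added after 23.5 h exposure at 37 °C, reported viability of GH3.TRE-Luc cells co-treated with compound and 1 nM T3. Measured in the same wells as the luciferase TR readout.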

Aromatase (Homo sapiens) = Aromatase (Homo sapiens) (UniProt P11511); assay: qHTS assay to identify aromatase inhibitors (AID 743083); further: series mostly up to about 70 µM; nearly all actives have a fitted effect of over 55% in size
Chain of Aromatase (Homo sapiens) (P11511 whole entry, looked up): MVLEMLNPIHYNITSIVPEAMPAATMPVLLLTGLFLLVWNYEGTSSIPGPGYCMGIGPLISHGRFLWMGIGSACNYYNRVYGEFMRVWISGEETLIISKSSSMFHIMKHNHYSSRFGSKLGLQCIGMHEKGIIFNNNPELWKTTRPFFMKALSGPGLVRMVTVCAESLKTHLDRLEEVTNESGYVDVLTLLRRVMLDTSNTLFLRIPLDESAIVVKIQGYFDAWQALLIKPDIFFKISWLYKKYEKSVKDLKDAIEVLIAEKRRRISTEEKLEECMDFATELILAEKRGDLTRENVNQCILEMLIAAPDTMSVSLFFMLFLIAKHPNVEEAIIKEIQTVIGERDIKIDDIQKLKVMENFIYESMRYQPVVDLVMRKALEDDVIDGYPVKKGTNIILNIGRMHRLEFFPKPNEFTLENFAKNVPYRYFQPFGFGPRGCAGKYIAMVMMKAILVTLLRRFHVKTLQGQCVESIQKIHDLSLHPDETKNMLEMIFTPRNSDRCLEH

[15] = qHTS assay for identifying genotoxic compounds that show differential cytotoxicity against isogenic chicken DT40 cell lines with known DNA damage response pathways - wild type cell line (AID 743012); further: potency means the concentration at half of the fitted maximal effect; nearly all actives have a fitted effect of over 60% in size
How it was run: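 Cells (DT40 wild type, 300/well) are treated with DMSO-dissolved compounds after a ~0.5 h pre-incubation and kept 40 h at 37 C/5% CO2. Viability is then measured by CellTiter-Glo luminescence following 30 min at room temperature.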

Structure (SMILES) | Potency [1] | Potency [2] | Potency [3] | Potency [4] | Potency [5] | Potency [6] | Potency [7] | Potency [8] | Potency [9] | Potency [10] | Potency [11] | Potency [12] | Potency [13] | Potency [14] | Potency (Aromatase (Homo sapiens)) | Potency [15]
Cc1ccc(C(C)(C)C)c(O)c1 | inactive | inactive and 48.6 µM (active) | inactive and 43.3 µM (active) | inactive | 54.5 µM (active) | inactive | inactive | inactive | inactive | inactive | inactive | inactive | – | – | – | –
CC/C(=C(/CC)c1ccc(O)cc1)c1ccc(O)cc1 | – | 29.8 µM (active) and 27.3 µM (active) | 26.6 µM (active) and 27.3 µM (active) | inactive | – | – | – | inactive | – | – | – | inactive | inactive and 48.6 µM (active) | 54 µM (active) and 54.5 µM (active) | – | –
CC(=O)Oc1c(C)c(C)c2c(c1C)CC[C@@](C)(CCC[C@H](C)CCC[C@H](C)CCCC(C)C)O2 | inactive | – | – | inactive | inactive | inactive | inactive | inactive | inactive | inactive | inactive | inactive | inactive | – | inactive | –
Nc1cc(Cl)c(N)c(Cl)c1 | inactive | – | – | inactive | inactive | inactive | inactive | inactive | inactive | inactive | 34.1 µM (active) and inactive | inactive | inactive | – | inactive | –
CC(=O)OC(C)C | inactive | inactive | inactive | inactive | inactive | inactive | inactive | inactive | inactive | – | inactive | inactive | inactive | inactive | inactive | –
C=CCOC(=O)C(=C)C | inactive | inactive | inactive | inactive | inactive | inactive | – | – | – | – | – | inactive | inactive | inactive | – | –
CC1(C)O[C@@H]2C[C@H]3[C@@H]4C[C@H](F)C5=CC(=O)C=C[C@]5(C)[C@@]4(F)[C@@H](O)C[C@]3(C)[C@]2(C(=O)CO)O1 | inactive | inactive | inactive | inactive | inactive | inactive | inactive | inactive | inactive | inactive | inactive | inactive | inactive | inactive | inactive | –
CCCCCC1C(=O)CCC1CC(=O)OC (centres undefined) | inactive | inactive | inactive | inactive | inactive | inactive | inactive | inactive | inactive | inactive | inactive | inactive | inactive | – | inactive | –
COC(=O)C(C)Oc1ccc(Oc2ncc(C(F)(F)F)cc2Cl)cc1 (centres undefined) | inactive | 54.5 µM (active) | – | inactive | inactive | inactive | – | inactive | inactive | – | inactive | inactive | inactive | inactive | inactive | –
Nc1ccc2c(c1)C(=O)c1ccccc1C2=O | inactive | 60 µM (active) and inactive | 9.51 µM (active) and 12.2 µM (active) | inactive | inactive | inactive | – | – | inactive | 268 nM (active) and 686 nM (active) | – | inactive | 48.1 µM (active) and inactive | – | inactive | –
CCCCCCCCCCCCCO | inactive | inactive | inactive | inactive | inactive | inactive | inactive | inactive | inactive | inactive | inactive | inactive | inactive | inactive | inactive | –
CC1=CC(C)(C)Nc2ccccc21 | inactive | inactive | inactive | inactive | – | inactive | inactive | inactive | inactive | inactive | inactive | inactive | inactive | inactive | – | –
CN(C)CCCN1c2ccccc2Sc2ccc(Cl)cc21 | – | 9.44 µM (active) and 27.3 µM (active) | 11.9 µM (active) and 19.3 µM (active) | 68.6 µM (active) | 13.3 µM (active) and 15.4 µM (active) | – | – | inactive | – | – | – | inactive | 24.5 µM (active) | 11.9 µM (active) and 19.3 µM (active) | inactive | 9.44 µM (active) and 13.7 µM (active)
Nc1cc([N+](=O)[O-])ccc1C(=O)O | inactive | inactive | inactive | inactive | inactive | inactive | inactive | – | inactive | inactive and 77 µM (active) | inactive | inactive | inactive | – | inactive | –
C=CC(C)(O)CCC=C(C)C (centres undefined) | inactive | inactive | inactive | inactive | inactive | inactive | – | inactive | – | – | – | inactive | inactive | inactive | inactive | –
CN1CCOCC1 | inactive | inactive | inactive | inactive | inactive | inactive | – | inactive | – | – | – | inactive | inactive | inactive | inactive | –
CCC(=O)O[C@H]1[C@H](O[C@@H]2[C@@H](C)[C@H](O[C@H]3C[C@@](C)(OC)[C@@H](O)[C@H](C)O3)[C@@H](C)C(=O)O[C@H](CC)[C@@](C)(O)[C@H](O)[C@@H](C)C(=O)[C@H](C)C[C@@]2(C)O)O[C@H](C)C[C@@H]1N(C)C | inactive | inactive and 20.3 µM (active) | inactive and 36.1 µM (active) | inactive | 11.9 µM (active) and 36.1 µM (active) | inactive | – | inactive | – | – | – | 26.6 µM (active) and 32.2 µM (active) | inactive | – | inactive | –
C[C@]12CC[C@@H]3c4ccc(O)cc4CC[C@H]3[C@@H]1CC[C@H]2O | 17.4 µM (active) | 24.8 µM (active) and 48.6 µM (active) | 27.8 µM (active) and 54.5 µM (active) | inactive | 9.86 µM (active) and 24.3 µM (active) | inactive | – | inactive | – | – | – | inactive | inactive | – | – | –
O=C(O)COCCN1CCN(C(c2ccccc2)c2ccc(Cl)cc2)CC1 (centres undefined) | inactive | – | – | inactive | inactive | inactive | inactive | inactive | inactive | inactive | inactive | inactive | inactive | inactive | – | –
O=C(O)CCCC(=O)O | inactive | inactive | inactive | inactive | inactive | inactive | inactive | – | inactive | inactive | inactive | inactive | inactive | inactive | inactive | –
CCCCCCCC/C=C\CCCCCCCC(=O)O | inactive | inactive | inactive | inactive | inactive | inactive | inactive | inactive | inactive | inactive | inactive | inactive | inactive | inactive | inactive | –
OC[C@@H](O)[C@@H](O[C@@H]1O[C@H](CO)[C@H](O)[C@H](O)[C@H]1O)[C@H](O)[C@@H](O)CO | inactive | inactive | inactive | inactive | – | – | inactive | inactive | 3.38 µM [inconclusive] (active) and inactive | 596 nM (active) and inactive | inactive | inactive | inactive | – | inactive | –
CC1(C)OC(=O)NC1=O | inactive | inactive | inactive | inactive | inactive | inactive | – | inactive | – | – | – | inactive | inactive | inactive | inactive | –
O=C1OC2(c3ccccc31)c1cc(I)c(O)c(I)c1Oc1c2cc(I)c(O)c1I | inactive | 27.6 µM (active) and 11.7 µM (active) | 17.4 µM (active) and 10.5 µM (active) | – | 34.4 µM (active) [middle of 4 runs] | inactive | – | inactive | – | – | – | 10.9 µM (active) [middle of 4 runs] | inactive | 19.4 µM (active) [middle of 4 runs] | inactive | –
